Compound activity: PubChem BioAssay, National Center for Advancing Translational Sciences (NCATS)
KB-3-1 cytotox: KB-3-1 parental cell cytotoxicity; 400,000 compounds, 1.4% hits; Potency, µM (series often up to 46.1 µM), most hits filed as cytotoxic; KB-3-1 viability, CellTiter-Glo ATP luminescence, 72 h; also: % is scaled to controls: 0 for no effect and ±100 for the full control effect; nearly all actives have a fitted effect of over 60% in size
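Here the drug-naive KB-3-1 line serves as comparator for MDR sub-line selectivity; cells received compound titrations, 72 h at 37 °C, then CellTiter-Glo readout.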
HT1080-NT tox: kills 2HG-producing HT-1080-NT fibrosarcoma cells | HT-1080-NT fibrosarcoma viability, CellTiter-Glo ATP luminescence, 48 h | Potency, µM (highest dose often 46.1 µM), inactives show at the top dose activity, negative = less viability, hits mostly cytotoxic | 360,000 compounds, 1.6% hits | AID 686970;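 also: NT is the 2HG producing partner of a matched IDH1 knockdown line; 0% = DMSO-treated cells and -100% = media-only wells without cells; nearly all actives have a fitted effect of over 55% in size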
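Viability by CellTiter-Glo luminescence after 48 h compound exposure at 37C of HT-1080-NT cells (750/well, RPMI, 5% FBS). % activity scaled between DMSO wells and medium-only wells, then curve-fitted and categorized by curve class.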
TGFb inhibitor: TGF-b pathway inhibition; 410,000 compounds, 1.2% hits; Potency, µM (doses to about 46.1 µM), without a hit: at the highest dose activity, negative = inhibition, actives largely listed as inhibitors; HepG2 CAGA-GFP TGF-b/SMAD3 reporter, GFP fluorescence, 18 h; TGF-beta stimulated, 500 pg/mL final; AID 588855; also: % is scaled to controls: 0 for no effect and ±100 for the full control effect; nearly all actives have a fitted effect of over 65% in size
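Using HEPG2 CAGA-GFP reporter cells at 1000 cells/well, we pinned test compounds, stimulated with recombinant TGF-beta (500 pg/mL final) and measured total well GFP after 18 h.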
HT1080 IDH1KD tx: HT-1080 IDH1 knockdown cell toxicity (counter line). HT-1080 IDH1 knockdown viability, ATP luminescence, 48 h. Potency, µM (highest dose often 46.1 µM), without a hit: at the highest dose activity, negative = toxicity, hits mostly cytotoxic. 360,000 compounds, 2% hits;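 also: 0% = DMSO wells and -100% = cell-free medium wells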
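CellTiter-Glo luminescence after 48 h compound exposure at 37 degrees C of IDH1-knockdown HT-1080 cells in 5% FBS RPMI. %Activity scaled between DMSO wells and cell-free media wells, with curves fitted and assigned curve classes.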
HepG2 viability: HepG2 cytotoxicity, counter-screen for TGF-b inhibitors | HepG2 CAGA-GFP viability, ATP luminescence, 18 h | Potency, µM (doses to about 46.1 µM), inactives show at the highest dose activity change, negative = cytotoxicity, usual class: cytotoxic | 410,000 compounds, 0.76% hits | AID 588856
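CellTiter-Glo luminescence gave cytotoxicity after 18 hours at 37 degrees C. The cells were HepG2 CAGA-GFP in 1% FBS DMEM, stimulated with 500 pg/mL TGF-beta after compound addition. %Activity was normalised to no-cell wells (complete cell-killing) and DMSO (no toxicity), and curves were fitted and classified.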
KB-V1 cytotox: KB-V1 MDR subline cytotoxicity; KB-V1 MDR cells viability, CellTiter-Glo, 72 h; 400,000 compounds, 3.4% hits; Potency, µM (top dose mostly 46.1 µM), actives largely listed as cytotoxic; AID 1347076; also: % is scaled to controls: 0 for no effect and ±100 for the full control effect; nearly all actives have a fitted effect of over 60% in size
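Compound-treated KB-V1 multidrug-resistant cells, 72 h, 37 degrees C; viability by CellTiter-Glo. Fitted qHTS curves give the values.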
* = called active by the depositor; i = inactive; ? = inconclusive; . = no result given; ! = not confirmed by another sample. Hits are enriched below; roughly 6.6% of the tested compounds scored in any of these assays. Calls follow the shape of the dose curve; as a rule, active = well fitted curve in the direction sought with a large enough effect; inconclusive = small, poorly fitted or top-dose-only effect, or another doubt; inactive = no such curve, though single readings can be large; an effect the other way counts as inactive or inconclusive. Potency is read from the fitted curve at half-maximal effect.

SMILES	KB-3-1 cytotox	HT1080-NT tox	TGFb inhibitor	HT1080 IDH1KD tx	HepG2 viability	KB-V1 cytotox
CC1(Cc2ccc(C(F)(F)F)o2)C(=O)Nc2cc(-c3ccc(F)cc3F)ccc21 (configuration not stated)	?	?	?	?	20µM*	?
C#CC(=O)N(c1ccc(OC)cc1OC)C(C(=O)NC1CCCC1)c1cccs1 (configuration not stated)	i	0.92µM*	?	?	-52.0%	i
COc1cc(C(=O)Nc2nnc(-c3sccc3C)s2)cc(OC)c1OC	?	?	-10.6%	14.6µM*	-45.3%	?
CCN(Cc1ccccc1)C(=O)CN1C(=O)COc2ccc(S(=O)(=O)N3CCOCC3)cc21	.	.	-9.7%	.	-0.7%	.
C=CCN(C(=O)CSc1nc2c(sc3ccccc32)c(=O)n1CCN(CC)CC)c1ccccc1	i	?	17.8µM*	?	-21.1%	i
CN(Cc1nc(-c2ccncc2)no1)S(=O)(=O)c1ccc(Br)cc1	i	-0.6%	0.3%	-2.1%	-5.8%	14.6µM*
COc1ccccc1Nc1ccc(NC(=O)c2cccc([N+](=O)[O-])c2C)cc1	18.4µM*	-24.3%	?	-16.0%	-16.2%	?
COc1cc(/C=N/Nc2nc3ccccc3[nH]2)ccc1O	i	9.8%	-28.9%	5.7%	-17.6%	18.4µM*
CCOC(=O)c1c(NC(=O)C(C)Sc2cn(CCNC(=O)c3ccc(OC)c(OC)c3)c3ccccc23)sc2c1CCC2 (configuration not stated)	i	.	7.8%	.	-21.1%	i
Cc1c(NC(=O)c2ccccc2NS(=O)(=O)c2ccc(Br)cc2)c(=O)n(-c2ccccc2)n1C	i	-0.5%	-4.5%	3.3%	-20.0%	23.1µM*
Cn1nc(C(=O)N2CCN(c3ccccc3F)CC2)c2c1-c1ccccc1SC2	.	.	?	.	-22.4%	.
CC(C)(C)n1nc(Cc2cccc3ccccc23)c2c(N)ncnc21	?	.	14.1µM*	.	-18.7%	?
Cc1cc(C)c(CSc2ncc(-c3ccc([N+](=O)[O-])cc3)[nH]2)c(C)c1	?	?	?	25.9µM*	-9.2%	23.1µM*
CCOc1ccccc1NC(=O)c1ccccc1N(C)S(=O)(=O)c1ccc(C)cc1	?	-7.4%	-2.8%	-16.0%	-15.0%	11.6µM*
Cc1cccc2sc(N(Cc3cccnc3)C(=O)C3COc4ccccc4O3)nc12 (configuration not stated)	.	.	-23.2%	.	-22.4%	.
O=S(Cc1ccccc1)Cc1ccccc1	i	10.3%	4.3%	8.2%	10.8%	i
COc1ccc(NC(=O)Nc2cccc(OCc3cc(=O)n4cccc(C)c4n3)c2)c(OC)c1	i	.	?	.	-9.1%	i
CCN(Cc1ccccc1)C(=O)c1cc(-c2ccc(OC)c(OC)c2)nc2ccccc12	i	-10.9%	?	-9.9%	-34.3%	?
Cc1ccc(-c2nnc(OCc3cccnc3)c3ccccc23)cc1	i	-14.9%	10.6%	-0.6%	2.3%	16.4µM*
CCC1CN(C(=O)N2CCC(C(=O)NCc3cccc(C)c3)CC2)c2ccccc2O1 (configuration not stated)	.	.	-11.0%	.	-2.4%	.
CCC(=O)N1CCc2cc(S(=O)(=O)NCCC(=O)Nc3ccc(OC)c(Cl)c3)ccc21	.	.	-8.1%	.	6.2%	.
O=S1(=O)C=C(Sc2nnc(-c3ccccc3)o2)c2ccccc21	14.6µM*	2.82µM*	10µM*	1.26µM*	14.1µM*	?
CCOc1ccc2nc(N3CCCC(C(=O)NCCCN4C(C)CCCC4C)C3)sc2c1 (configuration not stated)	i	?	-2.7%	?	-30.2%	i
COc1ccc(F)c(CN2CCCC(CO)(Cc3cccc(Cl)c3)C2)c1 (configuration not stated)	i	-8.4%	?	-11.1%	-50.1%	i
O=S(=O)(Nc1ccc(C(O)(C(F)(F)F)C(F)(F)F)cc1)c1cccc2ccccc12	i	?	?	?	-97.2%	i
SMILES	KB-3-1 cytotox	HT1080-NT tox	TGFb inhibitor	HT1080 IDH1KD tx	HepG2 viability	KB-V1 cytotox
O=C(NCc1ccncc1)C1Cc2c(-c3ccccc3Oc3ccccc3)ccnc2O1 (configuration not stated)	i	?	14.1µM*	-3.3%	-57.3%	i
COc1ccc(C(=O)NC2(C(F)(F)F)C(=O)NC(C)=C2C#N)cc1 (configuration not stated)	i	.	-8.1%	.	-3.4%	i
COc1ccccc1-c1cc(C(F)(F)F)nc(N2CCCCC2)n1	i	4.6%	-21.7%	13.2%	3.8%	i
COc1cccc2sc3ccc(C#CC4(N)CCCCC4)cc3c(=O)c12	?	-14.6%	?	-14.4%	-97.9%	i
Cc1cc(C)c(NC(=O)CSc2nncn3c2cc2oc(C)cc23)c(C)c1	i	.	-22.8%	.	-8.2%	i
COc1ccc(NC(=O)c2cccc(S(=O)(=O)N(C)c3ccccc3)c2)cn1	?	12.5%	-1.9%	12.7%	-24.7%	3.26µM*
O=C(c1ccco1)N1CCN(c2ncnc3scc(-c4cccs4)c23)CC1	i	11.2µM*	-18.0%	7.94µM*	-37.8%	?
CCN(CC)S(=O)(=O)c1ccc2c(c1)N(CC(=O)N(C)Cc1ccccc1)C(=O)CO2	i	.	-13.2%	.	-8.4%	i
CC1CC(C)CN(C(=O)/C(=C\c2ccccc2)c2ccccc2)C1 (configuration not stated)	?	-1.8%	?	-8.1%	-28.8%	8.2µM*
Cc1ccccc1C(=O)Nc1cccc(-c2nnc(SCC(=O)NCc3ccco3)n2C)c1	i	.	-7.3%	.	-2.8%	i
CCOc1ccc(NC(=O)CSc2cn(CCNC(=O)c3ccccc3F)c3ccccc23)cc1	i	.	?	.	-25.7%	i
O=S(=O)(c1cccc2ccccc12)N1CCC2CC1c1cc(Cl)ccc12 (configuration not stated)	i	3.6%	?	-5.4%	-5.1%	i
Cc1ccc(C)c(NC(=O)CC2Sc3ccccc3NC2=O)c1 (configuration not stated)	i	-0.2%	-11.9%	0.6%	-25.6%	?
CC(C)C(N)c1csc(NC(=O)Nc2ccc(OC(F)(F)F)cc2)n1 (configuration not stated)	?	8.2µM*	20µM*	20.6µM*	20µM*	i
Cc1ccc2c(c1)c1ncnc(N3CCOCC3)c1n2C	i	-4.3%	-4.9%	-18.8%	-0.6%	23.1µM*
CO/N=C/NC(=O)Cc1cn(-c2ncc(C(F)(F)F)cc2Cl)c2ccccc12	?	-29.5%	-29.3%	?	-10.6%	13µM*
COc1cccc(CN2CCCN(Cc3ccc(F)cc3)S2(=O)=O)c1	i	.	?	.	-3.3%	i
COc1ccc(C(=O)OCc2cc(=O)n3nc(C4CC4)sc3n2)cc1OC	i	.	0.8%	.	-6.5%	i
CC(C)NC(=O)c1ccc(Cn2c(SCC(N)=O)nc3ccccc3c2=O)cc1	i	.	-1.4%	.	5.8%	i
